Screening results: PubChem BioAssay, several laboratories
A selection: hits, their analogues and other compounds. The true share with any hit is near 1.9%.
INS promoter inh: TRM-6 insulin promoter activity inhibition; TRM-6 cells (human fetal islet line), insulin promoter-eGFP reporter, imaging; reporter expression induced with tamoxifen; inhibition, % at 2 µM; 0.9% of 130,000 active;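 active = inhibition above the mean plus 3 SD, with well images judged a real hit on visual review, cut at about 60% in these data, passing the limit was not always enough; inconclusive = inhibition over the cutoff but images rejected on review; inactive = inhibition not above the cutoff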
Insulin prom up: MIN6 insulin promoter up-regulation; z-score at 5 µM; 0.3% of 190,000 active; AID 1625; MIN6 insulin promoter-GFP reporter, high-content imaging; hits give high values;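 active = z-score above 3 at 5 µM with at least 500 cells counted in the well; inconclusive = wells under 500 cells, flagged as cytotoxic or low count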
Efa HMGR inh: blocks class II HMG-CoA reductase of Enterococcus faecalis; AID 1066; 0.41% of 190,000 active; purified E. faecalis HMGR, NADPH absorbance 340 nm kinetic; inhibition, % at 10 µM;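 active = inhibition above a set limit, the median over all tested compounds plus 3 SD, cut at about 9.5% in these data; inconclusive = no clear call, values can overlap the other calls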;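 also: enzyme runs in reverse so mevalonate oxidation gives rising NADPH absorbance; 0% = complete reaction with DMSO and 100% = background rate lacking mevalonate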
Autophagy mod: modulators of autophagy | MEF GFP-LC3 puncta imaging; test concentration mostly 10 µM | calls only at 10 µM (by protocol) | 0.98% of 190,000 active;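 active = percentage of spot-positive cells more than 3 SD above its plate mean, without a fluorescence outlier flag or 80% toxicity; inconclusive = no clear call, values can overlap the other calls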;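 also: spot-positive cell cutoff set from DMSO-treated cells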
The depositor's hits bear a star; i = inactive; ? = inconclusive; · = no result shown; + = active, no number.

SMILES | INS promoter inh | Insulin prom up | Efa HMGR inh | Autophagy mod
COc1cccc(Nc2nc3ccc(OC)cc3s2)c1 | 71.4* | 0.16 | -4.8 | i
COCCCN=C1NN=C(c2cc(C)n(-c3ccccc3)c2C)CS1 | 5.6 | -0.59 | -4.4 | i
Cc1cc(=O)oc2cc(OCc3ccc(C(=O)N4CCN(c5ccccc5)CC4)cc3)ccc12 | -13.5 | -0.12 | 1.2 | i
O=C1S/C(=C\c2ccc(N3CCOCC3)o2)C(=O)N1Cc1c(F)cccc1Cl | 0.0 | · | 1.6 | i
Nc1nc(-c2ccc(Cl)cc2)nn1C(=O)c1ccco1 | 25.0 | -2.17 | -3.5 | i
Cc1ccc(C)c(NC(=S)N(Cc2ccc(Cl)cc2)Cc2ccc(C(=O)O)cc2)c1 | · | -0.66 | 0.8 | i
CCCCCCCn1c2c(c(=N)c3c1CCC3)CCCC2 | -111.1 | ? | -1.4 | +
Cc1ccc(C(=O)N[C@H](C(=O)Nc2cc(Cl)cc(Cl)c2)C(C)C)cc1 | · | 0.45 | 2.3 | i
C[C@@H]1NC(=O)[C@H](CCCN=C(N)N)NC(=O)c2cc([N+](=O)[O-])cc(I)c2OCC[C@@H](C(=O)NC(CC(=O)O)C(N)=O)NC1=O (some centres not stated) | 9.1 | 0.02 | -1.1 | i
CCc1nc(NC(C)C)c2oc3ccccc3c2n1 | 88.9* | · | 2.6 | i
CC(=O)C(=Cc1cn(-c2ccccc2)nc1-c1ccccc1)C(C)=O | · | 3.2* | -13.2 | i
CC(=O)NC(Cc1ccccc1C)C(=O)NC1CCN(C(=O)c2ccc(C)cc2)CC1 (configuration not stated) | 26.7 | -0.4 | -0.7 | +
Oc1c(/C=N/Nc2cccc3cccnc23)ccc2ccccc12 | 73.3* | -0.13 | -4.5 | i
Cc1ccc(C(=O)Nc2ccc(C(F)(F)F)n(C)c2=O)cc1 | 7.1 | 0.4 | -0.8 | i
COc1ccc(NC(=S)NC(NC(=O)c2ccccc2Cl)C(Cl)(Cl)Cl)c([N+](=O)[O-])c1 (configuration not stated) | -13.3 | · | -1.5 | i
COc1ccc(CCN2C(=O)c3cccc4c(C(=O)N5CCCCC5)ccc(c34)C2=O)cc1OC | · | 0.08 | -7.6 | +
Cc1cccc(C)c1NC(=O)COC(=O)c1c2c(nc3ccccc13)/C(=C\c1ccc3c(c1)OCO3)CCC2 | 17.6 | -0.51 | 3.6 | +
Cc1nc(SC2CC(=O)N(c3ccccc3)C2=O)n[nH]1 (configuration not stated) | · | 0.18 | 12.7* | +
COc1cccc(CNC23CC4CC(CC(C4)C2)C3)c1OCc1ccccc1 | · | -1.57 | -1.4 | +
Cn1c(CN2CCCC2)c(C#N)c2ccccc21 | · | -0.21 | 15.3* | i
Oc1ccc(Nc2nc3ccccc3nc2Nc2ccc(O)cc2)cc1 | -256.5 | -0.35 | 3.3 | +
CC1CCN(Cc2c(O)ccc3c(=O)c(-c4nc5ccccc5s4)c(N)oc23)CC1 | -12.5 | -0.42 | -4.5 | +
C=CCNc1nnc(Sc2ncccc2[N+](=O)[O-])s1 | 92.9* | -0.86 | 5.7 | i
COC(=O)c1sc2nc(C)cc(C)c2c1N | 35.3 | · | 5.6 | i
COC(=O)c1cn(NC(=O)C2CCCO2)c(=O)c2ccccc12 (configuration not stated) | -2.7 | 0.46 | 1.5 | +
SMILES | INS promoter inh | Insulin prom up | Efa HMGR inh | Autophagy mod
O=C(CN1C(=O)C2C3CC(C(Br)C3Br)C2C1=O)N1CCN(Cc2ccccc2)CC1 (configuration not stated) | · | -0.09 | · | ·
O=S(=O)(Nc1ccc(Cl)cc1)c1ccc(N2CCOCC2)c(NC(=S)NC2CC2)c1 | -60.0 | -0.09 | -1.9 | i
COC(=O)c1ccc2c(=O)n(-c3ccccc3F)c(=S)[nH]c2c1 | 100.0* | 0.81 | 5.0 | i
CC1=Nc2cccc([N+](=O)[O-])c2NC(=O)C1 | 35.0 | -0.39 | -3.8 | i
COC(=O)CSC(C)C(=O)Nc1nnc(C(C)C)s1 (configuration not stated) | 35.3 | -1.24 | -2.9 | +
N=c1c(S(=O)(=O)c2ccccc2)cc2c(=O)n3ccccc3nc2n1Cc1ccco1 | · | 0.12 | -2.6 | i
CCC(CO)NCc1sccc1C (configuration not stated) | -40.7 | -0.36 | 10.4* | i
CS(=O)(=O)N(CC(=O)N1CCCC1)c1ccc(OCc2ccccc2)cc1 | 75.0* | 1.69 | -0.3 | i
CCN(C(=O)CSc1nnc(Nc2ccccc2)s1)C1CCS(=O)(=O)C1 (configuration not stated) | -5.9 | -0.16 | -11.2 | +
O=C(O)CN1C(=O)NC2NC(=O)NC21 (configuration not stated) | 38.2 | -0.6 | -1.2 | i
O=C(N/N=C/c1cc(Cl)cc([N+](=O)[O-])c1O)NC12CC3CC(CC(C3)C1)C2 | -31.2 | · | 1.6 | i
O=C(/C=C/c1ccco1)NC(=S)Nc1ccccc1N1CCOCC1 | -25.7 | -0.97 | -1.6 | i
Nc1nc(-c2ccc(Cl)cc2)c(N=Nc2ccc(S(=O)(=O)N3CCOCC3)cc2)s1 | 22.1 | 3.8* | -7.4 | i
